SMILES strings stand for the structures. Several values for one entry are separate records, joined by “and”; a condition that tells them apart may be missing. Equal values may be shown once. Inconclusive results are not listed. Where a structure was tested more than once in an assay, its records may differ in their call. Activity calls are given as the source filed them. Calls follow the shape of the dose curve; as a rule, active = well fitted inhibition curve with a large enough effect; inconclusive = small, poorly fitted or top-dose-only effect; inactive = flat fitted curve, though single readings scatter.
% is scaled to controls: 0 for no effect and ±100 for the full control effect; potency is read from the fitted curve at half-maximal effect.

The test system of this assay is MKL-1. As to the kind of experiment: qHTS assay to identify novel small-molecules to repurpose for Merkel cell carcinoma treatment (AID 1296009). Also: nearly all actives have a fitted effect of over 60% in size. Particulars: MCC and control cell lines, CellTiter-Glo viability, 72 h; series mostly up to 46 µM; activity change, negative = cytotoxicity: at the top concentration. An outline of the steps:
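Cells exposed to NPC (8-point) and MIPE (11-point) compound dilutions for 72 hr at 37 degree celsius; viability read by CellTiter-Glo luminescence, normalized to no-cell and DMSO in-plate controls.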
In general terms: Quantitative high-throughput screening tests each substance at several concentrations.
`CN(C)c1ccc(C2Nc3ccc4ccccc4c3C3=C2C(=O)CC(C)(C)C3)cc1Br` (stereo not given): the “activity change, negative = cytotoxicity” value is -7.11% (inactive). Turning to `COc1ccc2nc(S(=O)Cc3ncc(C)c(OC)c3C)[nH]c2c1` (stereo not given), the Potency entry was “inactive”. As for `Fc1ccc(Cl)cc1-c1nc(Nc2ccncc2)c2nccnc2n1`, the “activity change, negative = cytotoxicity” value is 0.759% (inactive). As for `CS(=O)(=O)Oc1ccc2c(NC(N)=O)c(C(=O)c3ccc(Cl)cc3Cl)oc2c1`, the Potency is 8.33 µM (active).

For the compound `Cc1cccc(-c2nn(C(=S)Nc3ccccc3)cc2-c2ccnc3ccccc23)n1`, the “activity change, negative = cytotoxicity” value is -3.01% (inactive). Consider `CCC(C)n1ncn(-c2ccc(N3CCN(c4ccc(OC[C@H]5CO[C@](Cn6cncn6)(c6ccc(Cl)cc6Cl)O5)cc4)CC3)cc2)c1=O` (stereo not given in full), for which the Potency result is “inactive”. For the compound `NC(=O)c1ccc(I)c([N+](=O)[O-])c1`, the “activity change, negative = cytotoxicity” value is 6.5% (inactive). For `Nc1ncnc2nc(-c3ccc(N4CCOCC4)nc3)cc(-c3cccc(Br)c3)c12`, the “activity change, negative = cytotoxicity” value was -6.75% (inactive). Still for that read-out and setting: then `COc1ccc(-c2c(-c3ccc(O)cc3O)n[nH]c2C)cc1`, with -0.196% [at 92.7 µM] (inactive). Still for that read-out and setting: to `Cc1c(CCOc2ccc(C(=O)O)cc2)c2cc(Cl)ccc2n1C(c1ccccc1)c1ccccc1` belongs -1.38% (inactive).

As to `Cc1ccnc(NS(=O)(=O)c2ccc(NC(=O)Nc3ccc(S(=O)(=O)Nc4nccc(C)n4)cc3)cc2)n1`, the “activity change, negative = cytotoxicity” value is 1.84% (inactive).

For `C[C@]12CC[C@H](O)CC1=CC[C@@H]1[C@H]2CC[C@]2(C)C(c3cccnc3)=CC[C@H]12`, the “activity change, negative = cytotoxicity” value was -2.63% [at 16.1 µM] (inactive). On to `OC(CN1CCC(Cc2ccc(F)cc2)CC1)c1ccc(Cl)cc1` (stereo not given), for which the Potency result was “inactive”. As for `NC(=O)c1cnccn1`, the Potency entry is “inactive”. For the compound `NC(=O)C1CCCc2c1[nH]c1ccc(Cl)cc21` (stereo not given), the “activity change, negative = cytotoxicity” value is -13.8% (inactive). The same measure, in the same setting: then `NC(=O)c1ccc(-c2nc(-c3ccc4c(c3)OCO4)c(-c3ccccn3)[nH]2)cc1`, with -1.76% (inactive); and `CC[C@@H](C)[C@H](NC(=O)[C@H](CC1CCCCC1)NC(=O)c1ccno1)C(=O)N1CCC2(CCc3ccccc32)CC1`, with -16.1% (inactive). Still for that read-out and setting: to `CCCn1c(=O)c2[nH]c(C34CC5CC3C[C@@H](C5)C4)nc2n(CCC)c1=O` belongs -2.57% (inactive). `Cc1ccc(N(CC2=NCCN2)c2cccc(O)c2)cc1`: the Potency result is “inactive”. As for `CCN(c1ccccc1)c1cc(NC)[n+](C)c(C)n1`, the “activity change, negative = cytotoxicity” value is -2.74% (inactive). Still for that read-out and setting: to `COc1ccc(COc2cc3oc(=O)c4cc(C(C)O)ccc4c3cc2OC)cc1` (stereo not given) belongs 3.02% (inactive). The same measure, in the same setting: to `C[C@@H]1CN(Cc2ccc(F)cc2)[C@@H](C)CN1C(=O)c1cc2c(C(=O)C(=O)N(C)C)cn(C)c2cc1Cl` belongs -1.16% (inactive). Same read-out and setting: to `C[C@]1(c2nc3c(C(N)=O)cccc3[nH]2)CCCN1` belongs -23.4% (inactive); to `COCCNCCCn1c(C(=O)CF)c(-c2ccc(C)cc2)c2c(N)ncnc21`, 9.47% (inactive). With `Cc1cn[nH]c1`, the Potency entry is “inactive and 5.9 µM (active)”. On to `Cc1n[nH]c(C)c1Cc1sc2c(c1C(=O)N1C[C@H](O)CO1)c(=O)n(C)c(=O)n2CC(C)C`, for which the “activity change, negative = cytotoxicity” value was -3.33% (inactive). Turning to `CNC(=O)c1ccc(N2C(=S)N(c3ccc(C#N)c(C(F)(F)F)c3)C(=O)C2(C)C)cc1F`, the “activity change, negative = cytotoxicity” value was 1.85% (inactive). Still for that read-out and setting: to `O=C(C1CC1)N1CC[C@@H](Cn2c(-c3ccc(-c4ccc5occc5c4)cc3)nc3cnccc32)C1` belongs 6.88% (inactive). As to `COc1ccccc1-c1cccc(-c2c(O)c3cc(C#N)c(Cl)cc3[nH]c2=O)c1`, the “activity change, negative = cytotoxicity” value was 2.27% [at 92.7 µM] (inactive).

On to `O=C(O)[C@@H](c1ccc(OCc2ccc3ccccc3n2)cc1)C1CCCC1`, for which the “activity change, negative = cytotoxicity” value is -11.3% (inactive). Same read-out and setting: then `O=S(=O)(N=Cc1c(O)ccc2ccccc12)c1cccs1`, with 2.72% (inactive). `CCCc1nn(C)c2c(=O)[nH]c(-c3cc(S(=O)(=O)N4CCN(C)CC4)ccc3OCC)nc12`: the Potency entry was “inactive”. The same measure, in the same setting: to `NNCCc1ccccc1` belongs “inactive”.

As to `COc1ccc(CC2=NN3C([C@@H](CCc4ccccc4)[C@@H](C)O)=NC(C)C3C(=O)N2)cc1OC` (stereo not given in full), the “activity change, negative = cytotoxicity” value was 2.2% (inactive). Still for that read-out and setting: then `Nc1cccc(S(=O)(=O)N2CCCN(S(=O)(=O)c3ccc4c(c3)OCCO4)CC2)c1`, with -1.1% (inactive).

The values above are taken from PubChem BioAssay (NCATS).
